# Test results: the supplement of paper PMC6555819
# Experiments:
# Experiment in all cases: PBM binding z-score (relative to random genomic background probes); higher = stronger binding; sequences stand for … in GC…GCGATTGACAGCGTAGAATGAAGG
# [1] = tested on: PPARg:RXRa DBDmut IVT, anti-RXR (DBD mutation: RXRa K156A/R161A, NR concentration 270 nM, RXRa partner concentration 90 nM)
# Outline: (§1)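 Binding z-scores take random background probes as their reference. They come from custom Agilent 4×180K protein-binding microarrays incubated 1 h with ligand-free nuclear receptor dimers, with antibodies against each partner (one per run) detecting binding. Scanned fluorescence was regression-normalized.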
# [2] = tested on: PPARg:RXRa IVT, anti-PPARg (NR concentration 270 nM, RXRa partner concentration 90 nM)
# Outline: as §1
# [3] = tested on: PPARg DBDmut IVT, anti-PPARg (DBD mutation: PPARg1 K132A/R137A, NR concentration 270 nM)
# Outline: as §1
# [4] = tested on: PPARg homodimer (NR concentration 180 nM)
# Outline: as §1
# [5] = tested on: PXR:RXRa (NR concentration 270 nM, RXRa partner concentration 90 nM)
# Outline: as §1
# [6] = tested on: PXR homodimer (NR concentration 270 nM)
# Outline: as §1
# [7] = tested on: RARa:RXR (NR concentration 270 nM, RXRa partner concentration 90 nM)
# Outline: as §1
# [8] = tested on: RARa homodimer (NR concentration 270 nM)
# Outline: as §1
# [9] = tested on: RARb:RXRa (NR concentration 270 nM, RXRa partner concentration 90 nM)
# Outline: as §1
# [10] = tested on: RARb homodimer (NR concentration 270 nM)
# Outline: as §1
# [11] = tested on: RARg:RXRa (NR concentration 270 nM, RXRa partner concentration 90 nM)
# Outline: as §1
# [12] = tested on: RARg homodimer (NR concentration 270 nM)
# Outline: as §1
# [13] = tested on: RXRa DBDmut IVT, anti-RXR (DBD mutation: RXRa K156A/R161A, NR concentration 90 nM)
# Outline: as §1
# [14] = tested on: RXRa homodimer (NR concentration 180 nM)
# Outline: as §1
# [15] = tested on: THRa:RXRa (NR concentration 90 nM, RXRa partner concentration 90 nM)
# Outline: as §1
# [16] = tested on: THRa homodimer (NR concentration 90 nM)
# Outline: as §1
# [17] = tested on: VDR homodimer (NR concentration 270 nM)
# Outline: as §1
# [18] = tested on: VDR:RXRa (NR concentration 270 nM, RXRa partner concentration 90 nM)
# Outline: as §1
Sequence,PBM binding z-score [1],PBM binding z-score [2],PBM binding z-score [3],PBM binding z-score [4],PBM binding z-score [5],PBM binding z-score [6],PBM binding z-score [7],PBM binding z-score [8],PBM binding z-score [9],PBM binding z-score [10],PBM binding z-score [11],PBM binding z-score [12],PBM binding z-score [13],PBM binding z-score [14],PBM binding z-score [15],PBM binding z-score [16],PBM binding z-score [17],PBM binding z-score [18]
CGAACTAGGTCACCAGGACAGGGAAGAGGTTGGA,8.23,8.76,5.57,4.22,1.22,0.127,2.58,0.696,4.13,3.18,4.35,4.97,1.23,2.96,3.26,1.9,0.549,–
ATATGTAGGTTAGGGTCATGCAGAAAGTAGGGAA,6.6,6.52,2.44,2.6,4.26,1.01,5.05,1.83,3.66,3.55,4.44,3.61,2.02,5.67,4.25,3.53,2.78,–
ATATGTAGGTTAGGGTCCTTCAGAAAGTAGGGAA,6.21,6.11,1.93,1.37,0.573,0.477,0.72,0.953,1.03,0.958,0.561,0.821,0.642,0.851,1.21,0.898,0.793,–
CGAACTAGGTCACCAGGCCAGTGAAGAGGTTGGA,8.23,8.8,0.89,2.25,1.18,-0.53,2.73,-0.334,4.22,3.33,4.61,5.11,1.05,3.21,2.98,0.969,0.372,–
CGAACTAGGTCAAAGAACAGTGAAAGGCGACGTA,7.89,8.03,1.2,0.602,0.752,-0.206,1.51,-0.184,3.58,2.03,3.41,4.27,1.3,3,2.06,0.033,0.121,–
ATATGTAGGTTAGGGTCATTAAGAAAGTAGGGAA,6.33,6.81,3.64,3.28,3.9,1.85,4.79,1.97,3.32,3.33,3.59,2.76,2.22,4.57,3.9,2.76,3.54,–
CTAACTAGGTCACCAGGACAGTGAAGAGGTTGGA,8.89,9.08,-0.261,1.88,1.42,0.375,2.8,0.69,4.28,3.4,4.69,5.53,1.67,3.98,3.51,2.16,0.856,–
CGAACTAGGTCAGAGGACAGTGAAAGGCGACGTA,7.39,7.68,-0.191,1.33,0.248,-0.238,0.823,-0.0193,3.36,2.41,2.82,3.91,0.547,1.54,1.76,0.433,-7.91e-05,–
ATATGTAAGTTAGGGTCATTCAGAAAGTAGGGAA,1.38,2.41,1.73,2.2,4.63,1.59,5.07,1.77,3.23,3.04,4,3.02,2.47,5.33,4.05,2.85,3.96,–
TCGAGTAGGTTACGGGGGCGTTCAGGGATGAAGA,4.48,5.35,–,2.99,2.69,1.81,2.9,0.56,2.23,1.66,2.9,1.99,1.4,2.05,3.24,1.34,3.52,3.7
ATATGTAGGTTAGGGTCATTCTGAAAGTAGGGAA,6.26,6.44,1.97,2.88,4.18,1.87,–,1.91,3.35,3.35,3.61,2.78,2.79,4.88,4.05,3.12,3.77,4.44
CGAACTAGGTCACCAGGACAGCGAAGAGGTTGGA,7.82,8.67,0.871,2.15,1.34,-0.232,2.32,0.196,4.21,3.27,–,5.1,1.22,3.19,3.27,1.62,0.423,1.88
CGAACTAAGTCACCAGGACAGTGAAGAGGTTGGA,2.13,1.61,-0.0362,0.131,-0.257,0.203,0.00404,-0.12,0.526,0.502,–,0.343,0.000632,0.285,1.27,0.708,0.106,–
CTATGTAGGTTAAGGGGGACATTCAGTTTGAAAG,7.33,7.62,–,2.11,2.48,5.75,1.65,1.11,2.1,1.99,1.81,1.7,1.47,1.39,2.23,1.37,2.64,4.95
CTTTGTAGGTTAAGGGGGTCATTCAGTTTGAAAG,7.24,7.18,–,3.76,5.9,12,5.32,2.04,3.67,3.99,5.28,4.16,2.79,6.08,3.97,2.08,5.68,7.48
CGAACTAGGTCACCAGGACAGTTAAGAGGTTGGA,8.1,8.64,5.1,2.14,1.49,0.424,2.73,0.481,4.2,3.53,–,5.1,1.21,3.22,3.41,1.68,0.347,–
CCGAGTACGTTACGAGGGGGCATTCAGTGCGAAT,0.709,1.25,–,1.37,3.35,6.19,2.07,0.384,1.29,1.5,1.85,1.41,3.95,1.17,2.36,0.395,4.78,4.15
ATATGTAGGTTAGCGTCATTCAGAAAGTAGGGAA,6.57,6.84,1.38,0.87,-0.0758,0.0634,-0.121,0.244,0.594,0.285,0.435,0.62,-0.0875,–,0.15,-0.253,0.0488,–
TCGATTAGGTTACGGGGGCATTCAGGGATGAAGA,5.15,5.84,–,2.49,3.63,2.83,3.51,1.32,3.28,2.92,3.79,3.07,2.95,3.17,4.36,2.54,4.05,4.31
CGAACCAGGTCACCAGGACAGTGAAGAGGTTGGA,5.49,6.38,0.103,2.28,2.81,0.0931,3.75,0.523,4.37,3.59,5.06,5.35,2.04,4.73,3.94,2.77,1.62,–
CGAACTAGGTCAAAAGACAGTGAAAGGCGACGTA,7.84,7.79,0.23,0.576,0.624,-0.275,1.45,-0.196,3.17,1.72,–,3.68,1.21,2.54,1.64,-0.0657,-0.0484,–
CCGAGTAGGTGACGAGGGGGCATTCAGTGCGAAT,5.58,5.86,–,1.39,4.21,5.4,2.76,0.823,1.75,1.89,2.34,2.1,1.05,1.35,3.34,0.888,3.45,4.37
CTATGTAGGTTAAGGGGGCCATTCAGTTTGAAAG,7.13,7.17,–,1.77,2.69,3.67,2.17,0.379,1.94,1.71,2.17,1.78,1.21,1.73,2.02,0.914,1.98,4.74
CTATGTAGGTTAAGGGGGGCATTCAGTTTGAAAG,7.45,7,–,3.9,4.18,8.89,2.96,3.91,3.35,2.88,3.52,2.84,2.58,2.76,3.12,2.39,4.81,6.21
CGAACTAAGTCAAAGGACAGTGAAAGGCGACGTA,0.998,1.31,0.266,0.434,-0.186,-0.123,0.156,0.0596,1.29,1.11,0.597,1.1,0.0633,–,0.219,-0.0369,-0.13,–
CGAACTAGGTGAAAGGACAGTGAAAGGCGACGTA,7.36,7.28,1.83,1.93,-0.398,-0.114,-0.0573,-0.695,1.54,1.15,0.833,1.07,-0.365,0.373,0.672,-0.413,-0.349,–
CGAACTAGGTCAAAGGTCAGTGAAAGGCGACGTA,8.37,9.1,4.58,5.51,–,0.306,–,2.87,–,5.03,–,6.89,2.37,–,4.55,1.2,1.85,–
ATAAGTAGGTTAGGGTCATTCAGAAAGTAGGGAA,6.82,6.77,2.11,3.79,4.78,3.26,5.36,2.72,3.63,3.7,–,3.3,2.39,5.12,4.31,3.58,4.32,–
